Experimental data from the supplement of paper PMC10849652.
Of roughly 7,900 targets only a part is listed; those with a hit were picked by preference. About 0.6% of all pairs of compound and target were hits.

Experiments:
Test in all cases: log2 fold change, soluble protein after heating vs DMSO (PISA); higher = thermal stabilisation; K562 cells, 10 uM, 30 min; active = over 0.2 and 3.5 SD of the protein, either way, in both replicates (recomputed)
[1] = compound: CC[C@@H]1C(=O)N(C)c2cnc(Nc3ccc(C(=O)NC4CCN(C)CC4)cc3OC)nc2N1C1CCCC1
Summary of the method: (§1)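 K562 cells at 2×10^6 cells/mL were exposed to 10 μM compound for 30 min, then aliquots were heated for 3 min across 48°C-58°C, pooled, and extracted in PBS containing 0.5% NP-40 at 4°C. The supernatant after 21,000xg for 90 min was taken as soluble protein and measured by TMTpro 16plex LC-MS/MS with channel sums equalised. Thermal stability is reported relative to control samples, with values from duplicates. Fold changes are given on a log2 scale.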

volasertib = compound: CC[C@@H]1C(=O)N(C)c2cnc(Nc3ccc(C(=O)N[C@H]4CC[C@H](N5CCN(CC6CC6)CC5)CC4)cc3OC)nc2N1C(C)C [volasertib]
Summary of the method: as §1

[2] = compound: CC[C@H](C)N1C=C(C2=C(C=C(C=C21)C3=CN=C(C=C3)N4CCNCC4)C(=O)NCC5=C(C=C(NC5=O)C)C)C
Summary of the method: as §1

epoxomicin = compound: CC[C@H](C)[C@@H](C(=O)N[C@@H]([C@@H](C)O)C(=O)N[C@@H](CC(C)C)C(=O)[C@]1(CO1)C)NC(=O)[C@H]([C@@H](C)CC)N(C)C(=O)C [epoxomicin]
Summary of the method: as §1

[3] = compound: CCn1c(C(=O)N(C2CC2)C2CC2)cc2c3c(ncn3C)c(Nc3cc(C)n(C)n3)nc21
Summary of the method: as §1

[4] = compound: CCn1cc(-c2ccnc3[nH]c(-c4cccc(CN(C)C)c4)cc23)c(-c2ccc(NC(=O)N(C)C)cc2)n1
Summary of the method: as §1

[5] = compound: CN(C)CC(=O)Nc1ccc2[nH]c(=O)c3ccccc3c2c1
Summary of the method: as §1

rosiglitazone = compound: CN(CCOC1=CC=C(C=C1)C[C@H]2C(=O)NC(=O)S2)C3=CC=CC=N3 (racemic) [rosiglitazone]
Summary of the method: as §1

[6] = compound: CN1C2=C(C3=C1C(=O)N(N=C3)CC4=CC(=CC=C4)N)SC(=C2)S(=O)C
Summary of the method: as §1

[7] = compound: CN1CCC(CNc2ccc3ncc(-c4cccc(OC(F)(F)F)c4)n3n2)CC1
Summary of the method: as §1

saracatinib = compound: CN1CCN(CCOc2cc(OC3CCOCC3)c3c(Nc4c(Cl)ccc5c4OCO5)ncnc3c2)CC1 [saracatinib]
Summary of the method: as §1

sotrastaurin = compound: CN1CCN(c2nc(C3=C(c4c[nH]c5ccccc45)C(=O)NC3=O)c3ccccc3n2)CC1 [sotrastaurin]
Summary of the method: as §1

alvocidib = compound: CN1CC[C@H](c2c(O)cc(O)c3c(=O)cc(-c4ccccc4Cl)oc23)[C@H](O)C1 [alvocidib]
Summary of the method: as §1

Tubastatin A = compound: CN1CCc2c(c3ccccc3n2Cc2ccc(C(=O)NO)cc2)C1 [Tubastatin A]
Summary of the method: as §1

[8] = compound: CNC(=O)C1=CC=CC=C1NC2=NC(=NC=C2Cl)NC3=C(C=C(C=C3)N4CCOCC4)OC
Summary of the method: as §1

defactinib = compound: CNC(=O)c1ccc(Nc2ncc(C(F)(F)F)c(NCc3nccnc3N(C)S(C)(=O)=O)n2)cc1 [defactinib]
Summary of the method: as §1

rucaparib = compound: CNCc1ccc(-c2[nH]c3cc(F)cc4c3c2CCNC4=O)cc1 [rucaparib]
Summary of the method: as §1

[9] = compound: CNc1nc(-c2ccc3c(N)n[nH]c3c2)cc(N2C[C@@H](C(=O)NC3CCCCC3)CC[C@H]2C)n1
Summary of the method: as §1

encorafenib = compound: COC(=O)N[C@@H](C)CNc1nccc(-c2cn(C(C)C)nc2-c2cc(Cl)cc(NS(C)(=O)=O)c2F)n1 [encorafenib]
Summary of the method: as §1

[10] = compound: COC(=O)[C@H](CCSC)NC(=O)C1=C(C=C(C=C1)NC[C@H](CS)N)C2=CC=CC=C2
Summary of the method: as §1

Measured: log2 fold change

IMMT isoform 4 (UniProt Q16891)
active: [7] -0.325
inactive: [1] -0.131 | volasertib -0.099 | [2] 0.013 | epoxomicin 0.035 | [3] 0.015 | [4] -0.004 | [5] 0.002 | rosiglitazone 0.002 | [6] -0.047 | saracatinib -0.012 | sotrastaurin -0.002 | alvocidib -0.009 | Tubastatin A -0.033 | [8] -0.014 | defactinib -0.012 | rucaparib -0.055 | [9] -0.007 | encorafenib 0.012 | [10] 0.002

IRF3 (UniProt Q14653)
inactive: [1] -0.05 | volasertib -0.1 | [2] -0.052 | epoxomicin -0.035 | [3] -0.02 | [4] -0.037 | [5] 0.018 | rosiglitazone 0.024 | [6] -0.024 | [7] -0.045 | saracatinib 0.061 | sotrastaurin -0.043 | alvocidib -0.07 | Tubastatin A 0 | [8] 0.006 | defactinib -0.062 | rucaparib -0.057 | [9] -0.01 | encorafenib 0.014 | [10] -0.014

MARCKSL1 (UniProt P49006)
active: sotrastaurin 0.315
inactive: [1] -0.055 | volasertib 0.038 | [2] 0.021 | epoxomicin -0.055 | [3] 0.02 | [4] -0.015 | [5] -0.044 | rosiglitazone 0.012 | [6] -0.08 | [7] 0.147 | saracatinib 0.02 | alvocidib -0.005 | Tubastatin A -0.043 | [8] 0.013 | defactinib 0.007 | rucaparib -0.035 | [9] 0.063 | encorafenib -0.04 | [10] -0.008

KDM3B (UniProt Q7LBC6)
active: volasertib -0.349
inactive: [1] -0.164 | [2] 0.06 | epoxomicin 0.061 | [3] -0.024 | [4] 0.001 | [5] 0.043 | rosiglitazone 0.048 | [6] -0.049 | [7] -0.071 | saracatinib 0.01 | sotrastaurin -0.089 | alvocidib -0.091 | Tubastatin A -0.01 | [8] 0.072 | defactinib -0.161 | rucaparib -0.058 | [9] -0.093 | encorafenib 0.054 | [10] -0.029

ME2 (UniProt P23368)
active: volasertib 0.445
inactive: [1] 0.164 | [2] 0.006 | epoxomicin 0.108 | [3] -0.012 | [4] -0.015 | [5] -0.002 | rosiglitazone 0.016 | [6] -0.02 | [7] 0.145 | saracatinib 0.061 | sotrastaurin 0.014 | alvocidib 0.022 | Tubastatin A 0.026 | [8] 0.151 | defactinib -0.037 | rucaparib -0.011 | [9] -0.11 | encorafenib 0.015 | [10] 0.034

MED16 (UniProt Q9Y2X0)
inactive: [1] 0.128 | volasertib 0.101 | [2] 0.004 | epoxomicin -0.262 | [3] -0.002 | [4] 0.031 | [5] 0.086 | rosiglitazone 0.05 | [6] 0.087 | [7] 0.06 | saracatinib -0.006 | sotrastaurin -0.044 | alvocidib -0.236 | Tubastatin A -0.098 | [8] 0.074 | defactinib -0.009 | rucaparib -0.004 | [9] 0.043 | encorafenib -0.025 | [10] -0.052

MAP2K7 isoform 4 (UniProt O14733)
Sequence of UniProt O14733 (O14733 whole entry, looked up): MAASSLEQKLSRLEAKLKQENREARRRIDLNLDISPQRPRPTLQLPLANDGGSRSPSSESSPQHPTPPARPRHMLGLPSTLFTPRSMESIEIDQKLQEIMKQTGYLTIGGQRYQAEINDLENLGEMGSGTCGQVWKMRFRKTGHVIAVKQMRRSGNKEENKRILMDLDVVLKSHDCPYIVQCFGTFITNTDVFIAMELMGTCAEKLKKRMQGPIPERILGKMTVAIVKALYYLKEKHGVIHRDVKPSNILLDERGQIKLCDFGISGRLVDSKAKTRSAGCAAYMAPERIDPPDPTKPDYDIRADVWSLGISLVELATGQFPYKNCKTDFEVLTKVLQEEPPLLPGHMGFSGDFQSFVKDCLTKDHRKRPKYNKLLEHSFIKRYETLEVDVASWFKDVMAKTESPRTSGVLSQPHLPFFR
inactive: [1] -0.026 | volasertib -0.005 | [2] 0.022 | epoxomicin 0.07 | [3] 0.017 | [4] -0.086 | [5] -0.017 | rosiglitazone 0.033 | [6] -0.065 | [7] -0.15 | saracatinib 0.063 | sotrastaurin 0.026 | alvocidib -0.028 | Tubastatin A -0.002 | [8] -0.04 | defactinib -0.012 | rucaparib 0.036 | [9] -0.001 | encorafenib 0.013 | [10] -0.01

INPP1 (UniProt P49441)
Sequence of UniProt P49441 (P49441 whole entry, looked up): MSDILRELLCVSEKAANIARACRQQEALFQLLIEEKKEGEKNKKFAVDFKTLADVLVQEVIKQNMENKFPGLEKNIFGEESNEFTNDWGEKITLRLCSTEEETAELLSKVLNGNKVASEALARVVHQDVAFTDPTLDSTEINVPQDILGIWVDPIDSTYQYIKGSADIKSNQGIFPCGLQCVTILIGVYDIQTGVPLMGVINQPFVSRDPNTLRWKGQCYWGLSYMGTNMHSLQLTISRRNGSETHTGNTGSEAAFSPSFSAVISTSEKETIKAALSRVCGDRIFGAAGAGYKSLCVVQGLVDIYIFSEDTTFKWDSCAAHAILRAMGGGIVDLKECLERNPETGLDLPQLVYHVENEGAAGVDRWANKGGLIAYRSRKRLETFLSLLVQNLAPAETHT
inactive: [1] 0.011 | volasertib -0.042 | [2] 0.028 | epoxomicin 0.052 | [3] 0.005 | [4] -0.011 | [5] -0.047 | rosiglitazone 0.002 | [6] 0.014 | saracatinib 0.071 | sotrastaurin 0 | alvocidib -0.011 | Tubastatin A 0.061 | [8] 0.044 | defactinib -0.032 | rucaparib -0.029 | [9] 0.048 | encorafenib 0.038 | [10] -0.038
active: [7] -0.296

MAP4 (UniProt P27816)
inactive: [1] 0.011 | volasertib 0.049 | [2] -0.041 | epoxomicin -0.003 | [3] 0.018 | [4] -0.002 | [5] -0.03 | rosiglitazone -0.021 | [6] -0.004 | [7] 0.037 | saracatinib 0.017 | sotrastaurin 0.019 | alvocidib 0.042 | Tubastatin A -0.029 | [8] -0.014 | defactinib 0.016 | rucaparib 0.009 | [9] -0.029 | encorafenib -0.001 | [10] 0.031

MARCKS (UniProt P29966)
active: [4] 0.268
inactive: [1] 0.035 | volasertib -0.027 | [2] -0.091 | epoxomicin -0.044 | [3] 0 | [5] -0.043 | rosiglitazone 0.03 | [6] -0.014 | [7] 0.089 | saracatinib 0.019 | sotrastaurin 0.077 | alvocidib -0.016 | Tubastatin A 0.039 | [8] 0.005 | defactinib 0.009 | rucaparib -0.02 | [9] -0.02 | encorafenib -0.014 | [10] 0.002

MAP3K7 (UniProt O43318)
Sequence of UniProt O43318 (O43318 whole entry, looked up): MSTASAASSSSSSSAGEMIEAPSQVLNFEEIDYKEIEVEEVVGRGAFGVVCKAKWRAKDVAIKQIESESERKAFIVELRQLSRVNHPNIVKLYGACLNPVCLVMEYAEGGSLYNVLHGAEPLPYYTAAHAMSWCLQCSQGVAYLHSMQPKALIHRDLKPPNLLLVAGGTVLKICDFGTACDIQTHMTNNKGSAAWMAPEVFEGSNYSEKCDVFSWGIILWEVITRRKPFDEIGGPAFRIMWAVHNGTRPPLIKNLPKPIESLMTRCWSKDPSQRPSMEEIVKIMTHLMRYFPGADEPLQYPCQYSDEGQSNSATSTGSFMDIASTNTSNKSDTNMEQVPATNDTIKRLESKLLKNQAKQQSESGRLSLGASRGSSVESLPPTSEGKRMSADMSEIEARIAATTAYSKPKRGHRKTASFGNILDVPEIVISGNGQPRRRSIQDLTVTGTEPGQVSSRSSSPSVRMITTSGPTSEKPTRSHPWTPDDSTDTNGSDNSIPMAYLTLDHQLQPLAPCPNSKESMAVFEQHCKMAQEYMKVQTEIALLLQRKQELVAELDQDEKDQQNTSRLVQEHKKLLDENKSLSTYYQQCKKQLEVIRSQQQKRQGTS
active: volasertib -0.369
inactive: [1] -0.015 | [2] -0.008 | epoxomicin 0.018 | [3] 0.032 | [4] 0.043 | [5] 0.046 | rosiglitazone 0.079 | [6] 0.079 | [7] -0.093 | saracatinib -0.07 | sotrastaurin -0.146 | alvocidib -0.072 | Tubastatin A 0.054 | [8] 0.023 | defactinib -0.023 | rucaparib 0.099 | [9] -0.035 | encorafenib 0.1 | [10] -0.011

KNTC1 (UniProt P50748)
Sequence of UniProt P50748 (P50748 whole entry, looked up): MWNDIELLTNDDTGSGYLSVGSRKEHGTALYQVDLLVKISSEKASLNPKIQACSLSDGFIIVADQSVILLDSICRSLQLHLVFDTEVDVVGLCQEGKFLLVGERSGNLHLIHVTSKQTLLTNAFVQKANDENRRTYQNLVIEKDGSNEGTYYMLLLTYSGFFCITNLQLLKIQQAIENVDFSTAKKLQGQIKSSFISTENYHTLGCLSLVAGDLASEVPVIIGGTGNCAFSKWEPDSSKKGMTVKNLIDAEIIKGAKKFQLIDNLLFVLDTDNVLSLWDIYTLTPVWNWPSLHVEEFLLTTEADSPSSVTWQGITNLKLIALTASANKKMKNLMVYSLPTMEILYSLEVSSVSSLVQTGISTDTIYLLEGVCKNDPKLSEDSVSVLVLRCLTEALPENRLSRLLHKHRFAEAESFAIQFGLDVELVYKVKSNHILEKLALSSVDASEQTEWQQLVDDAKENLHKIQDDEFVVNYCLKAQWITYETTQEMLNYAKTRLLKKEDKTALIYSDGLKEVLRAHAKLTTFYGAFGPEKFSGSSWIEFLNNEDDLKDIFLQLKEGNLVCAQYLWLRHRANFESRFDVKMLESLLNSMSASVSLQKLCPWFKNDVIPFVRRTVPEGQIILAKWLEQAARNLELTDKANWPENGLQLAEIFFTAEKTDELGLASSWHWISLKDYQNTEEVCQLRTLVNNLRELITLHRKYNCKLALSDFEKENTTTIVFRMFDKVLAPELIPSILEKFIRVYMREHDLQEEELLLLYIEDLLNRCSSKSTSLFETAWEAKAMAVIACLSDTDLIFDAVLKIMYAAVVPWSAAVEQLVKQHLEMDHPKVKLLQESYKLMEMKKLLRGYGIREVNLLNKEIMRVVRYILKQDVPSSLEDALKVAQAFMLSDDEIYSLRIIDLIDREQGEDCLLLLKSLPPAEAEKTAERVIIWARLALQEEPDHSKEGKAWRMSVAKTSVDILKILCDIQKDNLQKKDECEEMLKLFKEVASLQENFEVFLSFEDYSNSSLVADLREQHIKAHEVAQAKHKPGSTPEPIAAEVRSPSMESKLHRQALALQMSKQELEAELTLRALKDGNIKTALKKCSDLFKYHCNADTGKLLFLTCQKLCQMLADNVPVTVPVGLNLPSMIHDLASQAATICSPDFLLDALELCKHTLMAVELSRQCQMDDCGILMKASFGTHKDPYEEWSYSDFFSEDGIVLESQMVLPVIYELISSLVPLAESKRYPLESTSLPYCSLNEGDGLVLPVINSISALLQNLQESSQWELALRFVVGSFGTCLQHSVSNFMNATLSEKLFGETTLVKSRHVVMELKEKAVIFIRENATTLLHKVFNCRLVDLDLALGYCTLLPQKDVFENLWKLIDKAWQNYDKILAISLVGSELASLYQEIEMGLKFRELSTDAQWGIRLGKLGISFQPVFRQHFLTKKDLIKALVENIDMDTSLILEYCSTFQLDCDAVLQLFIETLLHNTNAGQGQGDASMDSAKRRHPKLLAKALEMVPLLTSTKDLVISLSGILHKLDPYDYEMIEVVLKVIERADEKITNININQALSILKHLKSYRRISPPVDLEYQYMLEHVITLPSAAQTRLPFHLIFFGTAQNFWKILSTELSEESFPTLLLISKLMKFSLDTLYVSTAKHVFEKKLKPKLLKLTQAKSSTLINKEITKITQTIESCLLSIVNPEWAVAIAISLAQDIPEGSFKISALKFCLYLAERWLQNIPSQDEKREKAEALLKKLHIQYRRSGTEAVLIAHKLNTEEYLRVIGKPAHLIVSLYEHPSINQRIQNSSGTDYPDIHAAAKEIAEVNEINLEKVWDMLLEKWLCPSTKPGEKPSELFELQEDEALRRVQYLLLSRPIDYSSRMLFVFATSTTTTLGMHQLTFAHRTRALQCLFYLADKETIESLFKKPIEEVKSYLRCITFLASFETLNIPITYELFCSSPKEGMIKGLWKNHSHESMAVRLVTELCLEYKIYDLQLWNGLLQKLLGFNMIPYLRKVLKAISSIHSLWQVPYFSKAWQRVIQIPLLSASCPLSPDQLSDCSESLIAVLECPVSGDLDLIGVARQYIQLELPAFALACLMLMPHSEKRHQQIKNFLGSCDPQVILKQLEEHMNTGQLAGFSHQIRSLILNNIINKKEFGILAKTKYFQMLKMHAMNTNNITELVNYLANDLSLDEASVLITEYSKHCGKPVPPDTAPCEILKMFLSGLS
inactive: [1] -0.255 | [2] 0.022 | epoxomicin 0.016 | [3] -0.015 | [4] -0.007 | [5] 0.037 | rosiglitazone 0.044 | [6] 0.027 | [7] -0.219 | saracatinib -0.034 | sotrastaurin -0.051 | alvocidib 0.013 | Tubastatin A 0.018 | [8] 0.033 | defactinib -0.044 | rucaparib 0.021 | [9] -0.076 | encorafenib 0.077 | [10] -0.041
active: volasertib -0.504

LRBA (UniProt P50851)
inactive: [1] -0.05 | [2] 0.034 | epoxomicin 0.017 | [3] 0 | [4] -0.074 | [5] 0.008 | rosiglitazone 0.048 | [6] -0.057 | [7] -0.139 | saracatinib 0.039 | sotrastaurin -0.031 | alvocidib -0.054 | Tubastatin A 0.014 | [8] -0.012 | defactinib -0.015 | rucaparib -0.01 | [9] -0.023 | encorafenib 0.018 | [10] -0.002
active: volasertib -0.221

MAGI1 (UniProt Q96QZ7)
Sequence of UniProt Q96QZ7 (Q96QZ7 whole entry, looked up): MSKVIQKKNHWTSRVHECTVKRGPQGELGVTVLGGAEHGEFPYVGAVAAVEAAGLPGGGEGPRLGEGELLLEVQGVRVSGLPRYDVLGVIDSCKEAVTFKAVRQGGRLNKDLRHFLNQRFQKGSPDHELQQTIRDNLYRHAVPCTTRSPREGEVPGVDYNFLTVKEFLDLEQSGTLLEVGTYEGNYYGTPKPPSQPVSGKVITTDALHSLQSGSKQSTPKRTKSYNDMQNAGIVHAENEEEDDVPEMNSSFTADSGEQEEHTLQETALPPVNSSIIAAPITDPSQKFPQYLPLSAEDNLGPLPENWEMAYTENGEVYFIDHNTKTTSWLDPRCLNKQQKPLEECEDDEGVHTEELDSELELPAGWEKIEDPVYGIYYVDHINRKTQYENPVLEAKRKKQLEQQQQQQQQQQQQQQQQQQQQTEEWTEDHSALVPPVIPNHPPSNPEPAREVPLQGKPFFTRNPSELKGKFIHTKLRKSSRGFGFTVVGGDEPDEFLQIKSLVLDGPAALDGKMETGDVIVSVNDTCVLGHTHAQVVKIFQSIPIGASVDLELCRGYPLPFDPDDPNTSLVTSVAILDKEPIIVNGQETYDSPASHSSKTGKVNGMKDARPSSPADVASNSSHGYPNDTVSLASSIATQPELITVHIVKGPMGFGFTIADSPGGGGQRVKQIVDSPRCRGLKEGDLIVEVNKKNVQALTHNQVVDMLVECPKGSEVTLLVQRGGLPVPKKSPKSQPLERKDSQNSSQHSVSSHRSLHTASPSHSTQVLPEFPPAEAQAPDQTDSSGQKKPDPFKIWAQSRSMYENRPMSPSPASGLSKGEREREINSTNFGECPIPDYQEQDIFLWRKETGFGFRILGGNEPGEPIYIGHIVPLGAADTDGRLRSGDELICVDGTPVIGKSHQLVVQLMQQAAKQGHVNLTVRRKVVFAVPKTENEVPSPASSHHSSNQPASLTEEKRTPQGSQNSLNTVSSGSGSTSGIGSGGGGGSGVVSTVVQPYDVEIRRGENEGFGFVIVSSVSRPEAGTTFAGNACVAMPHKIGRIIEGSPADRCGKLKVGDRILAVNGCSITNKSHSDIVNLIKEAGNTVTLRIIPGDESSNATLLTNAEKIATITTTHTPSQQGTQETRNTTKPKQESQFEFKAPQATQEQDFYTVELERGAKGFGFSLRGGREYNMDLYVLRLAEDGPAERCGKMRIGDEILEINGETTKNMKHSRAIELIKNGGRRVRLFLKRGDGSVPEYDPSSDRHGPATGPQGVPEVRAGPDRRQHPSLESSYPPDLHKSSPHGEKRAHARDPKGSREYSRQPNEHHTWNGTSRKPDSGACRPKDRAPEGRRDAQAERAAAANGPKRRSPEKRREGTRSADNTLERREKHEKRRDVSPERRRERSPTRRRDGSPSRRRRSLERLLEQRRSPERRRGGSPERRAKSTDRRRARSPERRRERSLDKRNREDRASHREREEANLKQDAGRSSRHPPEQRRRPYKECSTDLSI
inactive: [1] 0.041 | volasertib 0.031 | [2] 0.026 | epoxomicin -0.045 | [3] 0.005 | [4] 0.012 | [5] -0.041 | rosiglitazone 0.016 | [6] 0.014 | [7] -0.011 | saracatinib -0.013 | sotrastaurin -0.064 | alvocidib -0.019 | Tubastatin A -0.017 | [8] 0.021 | defactinib -0.007 | rucaparib 0.012 | [9] 0.024 | encorafenib 0.059 | [10] -0.009

KLHDC4 (UniProt Q8TBB5)
inactive: [1] 0.091 | volasertib -0.342 | [2] 0.012 | epoxomicin -0.026 | [3] 0.036 | [4] -0.064 | [5] 0.065 | rosiglitazone -0.012 | [6] 0.075 | [7] 0.158 | saracatinib -0.006 | sotrastaurin -0.037 | alvocidib 0.074 | Tubastatin A -0.072 | [8] 0.02 | defactinib 0.021 | rucaparib 0.115 | [9] -0.029 | encorafenib 0.106 | [10] -0.066

MIEN1 (UniProt Q9BRT3)
inactive: [1] 0.055 | volasertib -0.047 | [2] -0.02 | epoxomicin 0.008 | [3] 0.045 | [4] 0.029 | [5] 0.181 | rosiglitazone -0.007 | [6] 0.008 | saracatinib 0.049 | sotrastaurin -0.067 | alvocidib -0.141 | Tubastatin A 0.069 | [8] -0.002 | defactinib -0.067 | rucaparib -0.032 | [9] -0.019 | encorafenib -0.051 | [10] 0.129
active: [7] 0.284
